According to PubChem BioAssay (EPA / NIEHS):
Active and inactive are the calls of the source. Rule for the calls: active = hit-call score of the fitted dose curve at least 0.9, where 1 is the maximum; inactive = score below 0.9.

Experiment: ATG_PPRE_CIS: Attagene CIS-FACTORIAL HepG2 Assay for human Peroxisome Proliferator-activated Response Element (PPRE) (AID 2282958)
Conditions: HepG2 PPRE cis-element reporter, Attagene transcription factor profiling; actives raise or lower the signal
Description: ATG_CIS is a cell-based, multiplexed-readout assay that uses HepG2, a human liver cell line, with measurements taken at 24 hours after chemical dosing in a 24-well plate.ATG_PPRE_CIS is one of 52 assay component(s) measured or calculated from the ATG_CIS assay. It is designed to make measurements of mRNA induction, a form of inducible reporter, as detected with fluorescence intensity signals by Reverse transcription polymerase chain reaction (RT-PCR) and Capillary electrophoresis technology.Data from the assay component ATG_PPRE_CIS was analyzed into 1 assay endpoint. This assay endpoint, ATG_PPRE_CIS, was analyzed with bidirectional fitting relative to DMSO as the negative control and baseline of activity. Using a type of inducible reporter, measures of mRNA for gain or loss-of-signal activity can be used to understand the reporter gene at the transcription factor-level as they relate to the gene PPARA and PPARD and PPARG. Furthermore, this assay endpoint can be referred to as a primary readout, because this assay has produced multiple assay endpoints where this one serves a reporter gene function. To generalize the intended target to other relatable targets, this assay endpoint is annotated to the nuclear receptor intended target family, where the subfamily is non-steroidal.
Human liver HepG2 cells are transiently transfected with multiple reporter transcription units (MRTUs) in 6-well plates using FuGene 6 reagent (Roche; 3 ml FuGene/1 mg DNA). The MRTU constructs are regulated by a cis-regulating element (promoter). […] A major difference between the CIS and TRANS system is that in CIS activities of endogenous TFs are measured, whereas the TRANS assay evaluates changes in activities of exogenous, chimeric NR-Gal4 proteins. […] At the end of 24 hour incubation, total RNA was isolated using TriZol reagent (Invitrogen). The isolated RNA is then reverse-transcribed using oligo(dT) primer and Mo-MLV reverse transcriptase (Invitrogen) with DNAse I (Ambion) treatment for 30 min. The one-tenth of the produced cDNA was amplified by PCR using Taq DNA polymerase (Invitrogen) and two reporter sequence-specific primers. The PCR products were fluorescently labeled by primer extension with 6-arboxyfluorescein (6-FAM) 5'-labeled reporter sequence-specific primer (2 min at 95 C, 20 s at 68 C and 10 min at 72 C) and these products were digested with 5U of HpaI (New England Biolabs) for 2h at 37 C. The fragments were purified using Qiaquick PCR columns (Qiagen), analyzed on an ABI 3130xL genetic analyzer (Applied Biosystems) with peak positions identified by using a set of X-rhodamine (ROX)-labeled MapMarker1000 molecular weight standards (BioVentures). The raw capillary electrophoresis data was processed using Attagraph software (Attagene).

Row | Compound | outcome | AC50
1 | O=C1c2ccc(O)c(O)c2C(=O)c2c(O)ccc(O)c21 | inactive | –
2 | CCOC(OCC)C(=O)c1ccccc1 | inactive | –
3 | Oc1c(Cl)ccc(Cl)c1Cl | – | 40.4 µM (active)
4 | CCCCCCCCCCCCCCCC(=O)OC | inactive | –
5 | O=CC(F)(F)C(F)(F)C(F)(F)C(F)F | inactive | –
6 | OCCN1CN(CCO)CN(CCO)C1 | inactive | –
7 | NNc1nc(-c2ccc([N+](=O)[O-])cc2)cs1 | inactive | –
8 | O=C(Nc1cccc([N+](=O)[O-])c1)c1cc2ccccc2cc1O | – | 4.22 µM (active)
9 | CCOCCOCC | inactive | –
10 | Cc1ccccc1C(OCCN(C)C)c1ccccc1 (stereo not given) | inactive | –
11 | O=C(NCc1ncc(C(F)(F)F)cc1Cl)c1c(Cl)cccc1Cl | inactive | –
12 | NC(C(F)(F)F)C(F)(F)F | inactive | –
13 | O=c1cc(-c2ccccc2)oc2ccc3ccccc3c12 | inactive | –
14 | COCN(COC)c1nc(N(COC)COC)nc(N(COC)COC)n1 | inactive | –
15 | FC(OC(F)(F)C(F)(F)C(F)(F)F)C(F)(F)F (stereo not given) | inactive | –
16 | CCc1ccccc1O | inactive | –
17 | COC(=O)CC(C(C)=O)C(=O)OC (stereo not given) | inactive | –
18 | CC(C)(c1ccc(Oc2ccc(N)cc2)cc1)c1ccc(Oc2ccc(N)cc2)cc1 | inactive | –
19 | c1cc[nH]c1 | inactive | –
20 | C[C@]12CC[C@@H]3c4ccc(O)cc4CC[C@H]3[C@@H]1C[C@@H](O)[C@@H]2O | inactive | –

Row | Compound | outcome | AC50
21 | Cc1ccc(N=Nc2c(O)ccc3ccccc23)c(C)c1 | inactive | –
22 | CCO[Si](C)(C)OCC | inactive | –
23 | CC(C)(C)c1ccc(O)c(O)c1 | inactive | –
24 | CCOC=O | inactive | –
25 | CCCCCCCCCCCCCC[n+]1ccccc1 | inactive | –
26 | CCCCC(CC)C(=O)O (stereo not given) | inactive | –
27 | COc1cccc(O)c1 | inactive | –
28 | CC1=NN(c2ccccc2)C(=O)C1 | inactive | –
29 | O=C(OC(=O)C(F)(F)C(F)(F)F)C(F)(F)C(F)(F)F | inactive | –
30 | CCCCCC(C)OC(=O)COc1ccc(Cl)c2cccnc12 (stereo not given) | inactive | –
31 | O=P(O)(O)CCC(F)(F)C(F)(F)C(F)(F)C(F)(F)C(F)(F)C(F)(F)F | inactive | –
32 | O=S(=O)(c1ccc(OCc2ccccc2)cc1)c1ccccc1O | – | 0.156 µM (active)
33 | O=C(Nc1ccc(Cl)c(Cl)c1)c1cc(Cl)cc(Cl)c1O | – | 0.648 µM (active)
34 | FC(F)(F)C(F)(F)C(F)(F)Br | inactive | –
35 | CCCCCCCCC1CCC(=O)O1 (stereo not given) | inactive | –
36 | COc1ccccc1NC(=O)c1cc2ccccc2cc1O | inactive | –
37 | C=Cc1ccc(O)c(OC)c1 | – | 13 µM (active)
38 | C/C=C/C(=O)C1=C(C)CCCC1(C)C | inactive | –
39 | OCC1CCC(CO)CC1 (stereo not given) | inactive | –
40 | CC(=O)Nc1ccc(O)cc1 | inactive | –
